Results on 6 molecules are retold here after PubChem BioAssay (NCATS).

Unmarked numbers belong to inactive results. Results filed as inconclusive are left out. Active and inactive are the calls of the source. Unless noted, calls follow the shape of the dose curve; as a rule, active = well fitted curve in the direction sought with a large enough effect; inconclusive = small, poorly fitted or top-dose-only effect, or another doubt; inactive = no such curve, though single readings can be large; an effect the other way counts as inactive or inconclusive. Some results are limits rather than exact numbers.

Experiment [1] deals with Lysosomal acid glucosylceramidase (Homo sapiens) (UniProt P04062). Description: Glucocerebrosidase-p2 (AID 348; in the data active = potency below about 10 µM; also: potency is read from the fitted curve at half-maximal effect). The note with it: purified GBA, blue fluorogenic substrate, 40 min. Put shortly:
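Normal human glucocerebrosidase (0.2 nM) with blue fluorogenic substrate (80 uM final) in citrate/phosphate pH 5.9 with 10mM sodium taurocholate, 0.01% tween-20; 40 min RT, NaOH/glycine stop; fluorescence Ex 365/Em 440; AC50 from a titration from 0.6 nM upwards.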

A short description of experiment [2]: AP1 Signaling Pathway (AID 357; active = well fitted curve in either direction with a large enough effect, not every such curve was filed as active; also: % is scaled to controls: 0 for no effect and ±100 for the full control effect). The note with it: ME-180 AP-1-bla reporter, EGF-induced, beta-lactamase ratio, 5 h; at 7.69 µM (top of the series) unless noted. Put shortly: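 AP-1-bla ME-180 cells, Opti-MEM + 0.5% dialyzed FBS, plated overnight 37 °C. Cpd titration + EC50 EGF, 5 h 37 °C. CCF4 2.5 h RT; ex 405, em 460/530 ratio → %activity, AC50.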
In experiment [3] the target is Cytochrome P450 1A2 (Homo sapiens) (UniProt P05177). Description: p450-cyp1a2 (AID 410; calls by dose curve; also: potency is read from the fitted curve at half-maximal effect). To be noted: recombinant CYP1A2, luciferin-ME demethylation, luminescence; series mostly up to 57 µM. Put shortly: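 O-Demethylation of luciferin 6' methyl ether by human CYP1A2 is monitored as luciferase luminescence. Substrate sits at Km (100uM); enzyme is 20nM. Values are scaled to 57 uM furafylline as maximal inhibition.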
Chain of Cytochrome P450 1A2 (Homo sapiens) (P05177 whole entry, looked up): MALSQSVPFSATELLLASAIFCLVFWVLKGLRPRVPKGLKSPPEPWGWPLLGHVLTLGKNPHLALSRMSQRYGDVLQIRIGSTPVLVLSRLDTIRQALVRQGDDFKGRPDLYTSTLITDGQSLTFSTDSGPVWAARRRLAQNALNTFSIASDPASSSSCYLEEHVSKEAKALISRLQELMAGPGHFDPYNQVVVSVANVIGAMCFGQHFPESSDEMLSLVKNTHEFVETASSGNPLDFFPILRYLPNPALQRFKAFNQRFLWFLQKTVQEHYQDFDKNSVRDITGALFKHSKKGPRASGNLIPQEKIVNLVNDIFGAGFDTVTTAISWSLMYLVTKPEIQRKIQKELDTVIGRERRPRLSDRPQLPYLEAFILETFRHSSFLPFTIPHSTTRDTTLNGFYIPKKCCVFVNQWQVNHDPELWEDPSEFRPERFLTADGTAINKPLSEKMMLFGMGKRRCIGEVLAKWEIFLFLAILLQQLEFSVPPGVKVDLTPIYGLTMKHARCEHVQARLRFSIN

Experiment [4] is described as follows: NFAT Signaling Pathway (AID 444; active = well fitted curve in either direction with a large enough effect, not every such curve was filed as active;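 also: carbachol stimulus at about its EC50 of 1 µM final; % is scaled to controls: 0 for no effect and ±100 for the full control effect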). The note with it: Jurkat NFAT-bla M1, carbachol, beta-lactamase ratio, 5 h; at 7.69 µM (top of the series) unless noted. The method, boiled down: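 Read-out: CCF4 FRET ratio (460 nm/530 nm) after 1 h RT dye loading, used for %activity and AC50 from titration series. Cells: Jurkat NFAT-β-lactamase/M1 line, treated with compound plus 1 uM carbachol for 5 h, 37 °C.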

The nature of experiment [5]: Stat Signaling Pathway (AID 446; active = well fitted curve in either direction with a large enough effect, not every such curve was filed as active;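 also: ME-180 cervical cancer cells given 40 pM IL-6 alongside compound; SIE-controlled beta-lactamase reporter measured as 460/530 nm FRET emission ratio; % is scaled to controls: 0 for no effect and ±100 for the full control effect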). The note with it: ME-180 (cervical carcinoma) SIE beta-lactamase reporter, IL-6 stimulated, 5 h; at 7.69 µM (top of the series) unless noted. Put shortly: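 Overnight-plated ME-180 cells bearing a STAT Inducible Element beta-lactamase reporter; 5 h co-exposure to compound and 40 pM IL-6; values normalized to 300 pM IL-6 and 125 nM JAK inhibitor controls.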

Experiment [6] concerns the target Glucocorticoid receptor (Homo sapiens) (UniProt P04150). Kind of experiment: GR-GFP Redistribution (AID 450;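 active = compounds whose dose series gives a full or clear partial fitted curve of increased nuclear translocation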; also: potency is read from the fitted curve at half-maximal effect). To be noted: U2OS GR-GFP nuclear translocation, laser cytometry, 2 h.
Experiment [7] has the same target. Kind of experiment: GR-EFC Redistribution (AID 451; calls by dose curve; also: potency is read from the fitted curve at half-maximal effect). To be noted: CHO-K1 GR-EFC translocation, beta-gal luminescence, 2 h. The method, boiled down:
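Translocation of GR-ED fusion to nuclear EA restores b-gal, read by luminescence after 1 h room-temperature detection. Engineered CHO-K1 biosensor cells, 1,000/well, exposed 2 h at 37 C to titrations up to 46 uM final.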

The target in experiment [8] is Mitogen-activated protein kinase 10 (Mus musculus) (UniProt Q61831). Kind of experiment: JNK3 AlphaScreen Assay (AID 530; active = well fitted curve in either direction with a large enough effect, not every such curve was filed as active;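 also: kinase came from lysate of stimulated human HepG2 cells; signal reports phosphorylation of biotinylated GST-cJun 1-79 at Ser73 with 10 µM ATP; % is scaled to controls: 0 for no effect and ±100 for the full control effect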). To be noted: JNK3 lysate, c-Jun phosphorylation; series mostly up to 57.1 µM. The method, boiled down: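 qHTS titrations with 15 min compound pre-incubation before adding ATP (10 uM final). Read-out: AlphaScreen of Ser73-phosphorylated biotin-GST-cJun using HepG2 lysate JNK3 activated by IL-1β and TNFα.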

Experiment [9] addresses 3',5'-cyclic-AMP phosphodiesterase 4B (Homo sapiens) (UniProt Q07343). Description: qHTS Assay for Inhibitors of PDE-IV (AID 607; active = well fitted activation curve with a large enough effect in the main read-out, with a control signal flat, not every such curve was filed as active; also: % of control where 0% means no effect). To be noted: HEK293 ACTOne CNG channel cells, membrane potential fluorescence; series mostly up to 22.9 µM. The method, boiled down:
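Live HEK293 cells with a modified cyclic nucleotide-gated (CNG) channel report intracellular cAMP via membrane-potential dye fluorescence (ex 535/em 590 nm). Endogenous PDE-IV was targeted. Compounds were tested at up to 22.9 uM final; RO 20-1724 100 uM served as control.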

In experiment [10] the target is Cytochrome P450 2C9 (Homo sapiens) (UniProt P11712). Kind of experiment: qHTS Assay for Inhibitors and Substrates of Cytochrome P450 2C9 (AID 883). Also: % is scaled to controls: 0 for no effect and ±100 for the full control effect; nearly all actives have a fitted effect of over 60% in size. To be noted: recombinant CYP2C9, luciferin-H luminescence, 60 min; series mostly up to 57.1 µM. Put shortly: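 Inhibition of CYP2C9 is scored as loss of luminescence, with 57uM sulphaphenazole defining 100% inhibition. Substrate Luciferin-H is used at 100uM, equal to its KM; enzyme at 10nM in 25mM KPO4, 60 min at 37C with NADPH regeneration.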

Experiment [11] deals with Cytochrome P450 3A4 (Homo sapiens) (UniProt P08684). Description: qHTS Assay for Inhibitors and Substrates of Cytochrome P450 3A4 (AID 884). Also: potency is read from the fitted curve at half-maximal effect; nearly all actives have a fitted effect of over 50% in size. The note with it: recombinant CYP3A4, Luciferin-PPXE luminescence; series mostly up to 57.1 µM. The method, boiled down:
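Luminescent readout of luciferin produced by CYP3A4 (20 nM) dealkylation of Luciferin-PPXE, 25 uM (its KM). NADPH-driven reaction ran 60 min at RT after 10 min compound preincubation; data scaled to 57 uM ketoconazole as 100% inhibition.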

For experiment [12] the target is unchanged. Kind of experiment: qHTS Assay for Activators of Cytochrome P450 3A4 (AID 885). Also: nearly all actives have a fitted effect of over 65% in size. To be noted: recombinant CYP3A4, Luciferin-PPXE luminescence, 60 min; series mostly up to 57.1 µM. Put shortly:
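Using 20nM recombinant human CYP3A4 in potassium phosphate (200mM), substrate Luciferin-PPXE at 25uM, luminescent luciferin detection followed a 60-min RT NADPH reaction; data scaled to 57 uM ketoconazole.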

The target in experiment [13] is Dual specificity protein kinase CLK4 (Homo sapiens) (UniProt Q9HAZ1). Description: qHTS Assay for Inhibitors of CDC-like Kinase 4 (Kinase-Glo Assay) (AID 1770). Also: nearly all actives have a fitted effect of over 65% in size. Also: potency is read from the fitted curve at half-maximal effect. To be noted: recombinant Clk4, Kinase-Glo ATP depletion luminescence; series mostly up to 66.7 µM. Put shortly:
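Readout: Kinase-Glo luminescence from ATP left after a 4.5 h room-temperature reaction of 25 nM Clk4 with 100 uM RS peptide and 1 uM ATP (final). Buffer: 25 mM Tris pH 7.5, 10 mM MgCl2.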

Experiment [14] shares this target. Kind of experiment: qHTS Assay for Inhibitors of CDC-like Kinase 4 (ADP-FP Assay) (AID 1795).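 Also: recombinant human CLK4 phosphorylating RS repeat peptide at 1 µM ATP; % is scaled to controls: 0 for no effect and ±100 for the full control effect; nearly all actives have a fitted effect of over 60% in size.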 To be noted: Transcreener ADP fluorescence polarization; series mostly up to 50 µM. Put shortly:
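FP readout: Orange Transcreener ADP2 tracer (4 nM) plus ADP antibody, read after 30 min at room temperature. Kinase step: 6.25 nM Clk4, 100 uM RS peptide, 1 uM ATP, pH 7.5, 1 h.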

Experiment [15] addresses Ubiquitin carboxyl-terminal hydrolase 1 (Homo sapiens) (UniProt O94782). Kind of experiment: Inhibitors of USP1/UAF1: Pilot qHTS (AID 504865).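 Also: rhodamine fluorescence freed from ubiquitin-rhodamine substrate followed over time; top concentration of the series differs between compounds; % is scaled to controls: 0 for no effect and ±100 for the full control effect; nearly all actives have a fitted effect of over 35% in size.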 To be noted: purified USP1/UAF1, Ub-rhodamine cleavage fluorescence; series mostly up to 54.9 µM. Put shortly: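 1nM USP1/UAF1 + cpd, 15 min RT; start w/ Ub-Rho 150nM final; kinetic FL 480/540 nm, 6 reads q60 s. Buffer 50mM HEPES pH 7.8, 0.5mM EDTA, 1mM TCEP, 0.01% Tween-20, 0.1 mg/ml BSA.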

A short description of experiment [16]: Primary qHTS for small molecule stabilizers of the endoplasmic reticulum resident proteome: Secreted ER Calcium Modulated Protein (SERCaMP) assay (AID 1508630). Also: % is scaled to controls: 0 for no effect and ±100 for the full control effect. To be noted: SH-SY5Y GLuc-SERCaMP (Gaussia luciferase released on ER calcium loss) secretion, thapsigargin, luminescence; series mostly up to 38.4 µM. The method, boiled down: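 The SH-SY5Y reporter protocol was run at 3 concentrations up to 38.3 uM (primary) or 11 concentrations (follow-up): 16 h compound, 100 nM thapsigargin for 4 h, then extracellular luciferase luminescence.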

Experiment [17] addresses Cytochrome P450 2C19 (Homo sapiens) (UniProt P33261). Description: qHTS Assay for Inhibitors and Substrates of Cytochrome P450 2C19 (AID 899). Also: nearly all actives have a fitted effect of over 60% in size. Also: potency is read from the fitted curve at half-maximal effect. To be noted: recombinant CYP2C19, luciferin-H EGE luminescence; series mostly up to 57.1 µM. Put shortly:
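5nM enzyme + 10uM Luciferin-H EGE (=KM), 50mM KPO4; cpd pin-transferred, 10 min 37C; NADPH regen, 60 min 37C; stopped w/ luciferin detection reagent, 20 min; luminescence. Normalized to 57uM ketoconazole (AC100).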

Experiment [18] concerns the target Dual specificity protein kinase CLK4 (Homo sapiens) (UniProt Q9HAZ1). Kind of experiment: qHTS Assay for Inhibitors of CDC-like Kinase 4 (ADP-Glo Assay) (AID 1771). Also: nearly all actives have a fitted effect of over 70% in size. Also: potency is read from the fitted curve at half-maximal effect. The note with it: recombinant CLK4, ADP-Glo luminescence; series mostly up to 80 µM. Put shortly:
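Compounds are pin-transferred onto substrate mix (100 uM RS peptide, 1 uM ATP), then 25 nM Clk4 is added. After 1 hr at room temperature, ADP-Glo reagent runs 45 min, detection reagent 30 min, then luminescence is read.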

Chain of Ubiquitin carboxyl-terminal hydrolase 1 (Homo sapiens) (O94782 whole entry, looked up): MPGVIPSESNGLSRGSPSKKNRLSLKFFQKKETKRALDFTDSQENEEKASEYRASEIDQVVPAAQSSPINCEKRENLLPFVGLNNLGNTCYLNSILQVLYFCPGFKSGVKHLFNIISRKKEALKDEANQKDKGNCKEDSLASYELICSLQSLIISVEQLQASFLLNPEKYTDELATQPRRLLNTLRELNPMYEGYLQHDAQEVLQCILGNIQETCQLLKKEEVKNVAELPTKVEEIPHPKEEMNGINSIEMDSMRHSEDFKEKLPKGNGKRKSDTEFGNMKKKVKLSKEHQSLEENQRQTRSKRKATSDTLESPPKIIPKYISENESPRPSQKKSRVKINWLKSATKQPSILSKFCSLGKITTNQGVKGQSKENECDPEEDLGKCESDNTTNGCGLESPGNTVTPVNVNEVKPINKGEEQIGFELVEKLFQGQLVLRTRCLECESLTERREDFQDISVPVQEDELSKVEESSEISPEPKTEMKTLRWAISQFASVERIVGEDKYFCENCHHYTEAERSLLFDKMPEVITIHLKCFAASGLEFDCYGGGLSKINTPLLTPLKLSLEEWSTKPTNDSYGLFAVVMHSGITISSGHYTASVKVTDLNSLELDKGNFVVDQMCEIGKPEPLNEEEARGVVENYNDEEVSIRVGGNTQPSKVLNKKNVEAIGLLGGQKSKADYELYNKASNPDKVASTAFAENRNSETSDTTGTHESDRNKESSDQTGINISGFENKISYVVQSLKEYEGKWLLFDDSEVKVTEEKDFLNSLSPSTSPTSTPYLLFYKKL
Chain of Dual specificity protein kinase CLK4 (Homo sapiens) (Q9HAZ1 whole entry, looked up): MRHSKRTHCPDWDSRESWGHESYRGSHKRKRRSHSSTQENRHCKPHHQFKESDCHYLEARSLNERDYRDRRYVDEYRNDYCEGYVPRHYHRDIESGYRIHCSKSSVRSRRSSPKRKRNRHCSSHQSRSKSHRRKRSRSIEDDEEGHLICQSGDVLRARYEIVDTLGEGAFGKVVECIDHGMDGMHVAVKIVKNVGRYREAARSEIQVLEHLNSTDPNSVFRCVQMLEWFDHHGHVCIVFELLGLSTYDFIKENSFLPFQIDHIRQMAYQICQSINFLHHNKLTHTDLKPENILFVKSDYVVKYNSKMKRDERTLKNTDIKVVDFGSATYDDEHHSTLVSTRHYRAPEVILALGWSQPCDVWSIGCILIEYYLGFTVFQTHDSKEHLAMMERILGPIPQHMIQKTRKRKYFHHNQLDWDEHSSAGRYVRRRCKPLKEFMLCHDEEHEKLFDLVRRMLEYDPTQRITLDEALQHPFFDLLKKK
Chain of 3',5'-cyclic-AMP phosphodiesterase 4B (Homo sapiens) (Q07343 whole entry, looked up): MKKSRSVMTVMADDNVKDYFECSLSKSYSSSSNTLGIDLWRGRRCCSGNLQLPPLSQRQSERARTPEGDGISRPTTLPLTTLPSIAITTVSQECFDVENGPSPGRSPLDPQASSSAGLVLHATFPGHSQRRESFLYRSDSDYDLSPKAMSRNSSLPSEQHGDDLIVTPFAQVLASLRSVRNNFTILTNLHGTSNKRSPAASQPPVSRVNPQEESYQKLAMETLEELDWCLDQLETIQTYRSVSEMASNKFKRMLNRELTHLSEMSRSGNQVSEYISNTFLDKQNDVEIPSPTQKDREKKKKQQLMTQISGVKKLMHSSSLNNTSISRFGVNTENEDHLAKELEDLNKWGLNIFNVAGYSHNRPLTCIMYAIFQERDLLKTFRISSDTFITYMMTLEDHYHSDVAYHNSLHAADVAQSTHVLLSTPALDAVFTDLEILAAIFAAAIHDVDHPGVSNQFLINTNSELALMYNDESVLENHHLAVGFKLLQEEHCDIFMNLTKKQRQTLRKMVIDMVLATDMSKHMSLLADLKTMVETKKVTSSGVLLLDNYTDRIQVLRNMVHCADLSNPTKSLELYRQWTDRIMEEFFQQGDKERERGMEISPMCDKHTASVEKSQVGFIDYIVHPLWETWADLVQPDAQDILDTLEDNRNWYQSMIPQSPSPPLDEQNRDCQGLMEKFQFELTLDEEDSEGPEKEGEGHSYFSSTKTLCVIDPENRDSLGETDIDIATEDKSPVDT
Chain of Glucocorticoid receptor (Homo sapiens) (P04150 whole entry, looked up): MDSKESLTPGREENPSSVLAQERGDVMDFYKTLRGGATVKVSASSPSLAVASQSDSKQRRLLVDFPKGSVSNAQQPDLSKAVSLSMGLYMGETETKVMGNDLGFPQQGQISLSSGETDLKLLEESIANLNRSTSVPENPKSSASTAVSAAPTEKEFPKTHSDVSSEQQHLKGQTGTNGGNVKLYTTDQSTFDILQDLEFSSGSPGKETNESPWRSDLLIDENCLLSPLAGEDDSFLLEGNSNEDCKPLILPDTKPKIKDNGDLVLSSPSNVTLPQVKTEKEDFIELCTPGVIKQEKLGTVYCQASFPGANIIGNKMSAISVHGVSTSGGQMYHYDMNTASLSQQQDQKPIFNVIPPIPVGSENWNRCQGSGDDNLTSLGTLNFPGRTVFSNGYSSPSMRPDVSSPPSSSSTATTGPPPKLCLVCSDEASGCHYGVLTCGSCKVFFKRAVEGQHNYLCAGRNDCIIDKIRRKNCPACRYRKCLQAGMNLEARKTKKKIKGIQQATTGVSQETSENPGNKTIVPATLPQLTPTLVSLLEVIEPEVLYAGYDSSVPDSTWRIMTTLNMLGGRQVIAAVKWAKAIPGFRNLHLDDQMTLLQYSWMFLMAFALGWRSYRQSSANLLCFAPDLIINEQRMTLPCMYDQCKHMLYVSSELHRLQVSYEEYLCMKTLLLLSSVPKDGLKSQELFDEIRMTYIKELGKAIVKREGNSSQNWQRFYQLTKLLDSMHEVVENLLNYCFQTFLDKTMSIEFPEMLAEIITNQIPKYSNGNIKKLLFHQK
Chain of Lysosomal acid glucosylceramidase (Homo sapiens) (P04062 whole entry, looked up): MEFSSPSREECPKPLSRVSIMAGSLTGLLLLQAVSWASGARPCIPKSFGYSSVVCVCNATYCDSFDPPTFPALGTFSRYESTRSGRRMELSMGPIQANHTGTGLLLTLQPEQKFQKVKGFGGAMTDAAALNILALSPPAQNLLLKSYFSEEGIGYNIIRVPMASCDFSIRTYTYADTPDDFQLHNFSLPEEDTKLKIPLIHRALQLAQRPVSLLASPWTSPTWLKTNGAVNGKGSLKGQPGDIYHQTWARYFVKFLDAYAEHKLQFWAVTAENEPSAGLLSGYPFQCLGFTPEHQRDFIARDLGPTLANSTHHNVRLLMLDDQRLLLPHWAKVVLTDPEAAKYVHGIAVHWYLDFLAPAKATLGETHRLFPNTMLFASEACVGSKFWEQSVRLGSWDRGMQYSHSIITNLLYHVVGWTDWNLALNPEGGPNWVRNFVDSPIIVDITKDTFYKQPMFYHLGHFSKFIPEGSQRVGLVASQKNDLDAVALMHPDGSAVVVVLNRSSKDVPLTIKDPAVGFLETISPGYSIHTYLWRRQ
Chain of Cytochrome P450 3A4 (Homo sapiens) (P08684 whole entry, looked up): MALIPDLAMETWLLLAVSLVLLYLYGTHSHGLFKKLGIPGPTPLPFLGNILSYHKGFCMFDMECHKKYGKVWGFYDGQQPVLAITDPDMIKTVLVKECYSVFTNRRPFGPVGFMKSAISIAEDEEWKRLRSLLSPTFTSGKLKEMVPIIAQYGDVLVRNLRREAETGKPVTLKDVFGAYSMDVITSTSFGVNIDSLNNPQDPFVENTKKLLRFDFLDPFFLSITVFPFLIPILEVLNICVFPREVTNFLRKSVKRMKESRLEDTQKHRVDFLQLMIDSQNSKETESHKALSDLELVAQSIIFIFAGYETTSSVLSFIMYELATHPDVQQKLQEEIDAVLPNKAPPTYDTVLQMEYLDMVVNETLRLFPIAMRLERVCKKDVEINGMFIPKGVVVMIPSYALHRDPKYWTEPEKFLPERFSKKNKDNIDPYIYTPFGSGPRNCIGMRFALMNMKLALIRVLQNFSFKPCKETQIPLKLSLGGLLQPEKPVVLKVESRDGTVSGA
Chain of Cytochrome P450 2C19 (Homo sapiens) (P33261 whole entry, looked up): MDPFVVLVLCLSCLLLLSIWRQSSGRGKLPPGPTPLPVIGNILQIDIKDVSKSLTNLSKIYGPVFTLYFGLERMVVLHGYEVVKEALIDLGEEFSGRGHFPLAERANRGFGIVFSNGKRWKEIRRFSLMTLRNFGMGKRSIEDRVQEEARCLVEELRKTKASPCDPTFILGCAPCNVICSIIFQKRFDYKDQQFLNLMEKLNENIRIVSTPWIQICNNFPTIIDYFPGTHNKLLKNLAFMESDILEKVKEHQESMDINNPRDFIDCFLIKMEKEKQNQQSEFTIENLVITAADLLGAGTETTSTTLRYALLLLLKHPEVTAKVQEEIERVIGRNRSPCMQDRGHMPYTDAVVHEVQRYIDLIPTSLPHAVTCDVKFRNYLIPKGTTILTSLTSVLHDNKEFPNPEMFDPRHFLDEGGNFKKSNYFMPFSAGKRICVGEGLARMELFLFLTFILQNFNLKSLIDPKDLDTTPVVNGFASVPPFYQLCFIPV

Take `Cc1noc(C)c1-c1nccc(NC2CC2)n1`: the Potency in [1] was greater than 11.4 µM; in experiment [3] it was 0.1 µM (active); in experiment [6] it was greater than 46 µM; in [7], greater than 46 µM; in experiment [11] it was 2.51 µM (active). Besides, the figures for the activity change, negative = inhibition in [2], in [4] and in experiment [10] were 13.6%, 19.7% and 3.44% [at 2.29 µM], respectively. The activity, negative = inhibition in [5] is 1.49%. The Potency entry in experiment [8], in experiment [9], in experiment [12], in experiment [13], in experiment [14] and in [15] was “inactive” each time. Besides, in experiment [16], the result was inactive.
`CC(=O)NCCNc1ncncc1-c1ccccc1CN(C)C`: the Potency was greater than 11.4 µM in experiment [1], 25.1 µM (active) in [3], greater than 46 µM in experiment [6] and greater than 46 µM in experiment [7]. The activity change, negative = inhibition in experiment [2] was 1.84%; in experiment [4], -2.17%. Besides, the activity, negative = inhibition in [5] was 0.764%. The Potency entry in experiment [8], in experiment [9], in experiment [12], in experiment [13], in [14] and in experiment [15] was “inactive” each time. The result in experiment [16] was inactive.
For `COc1ncc2nc(-c3cn(C)c4ccccc34)c(=O)n(C)c2n1`, the Potency in [1] is greater than 11.4 µM; in experiment [3] it was 1 µM (active); in [6], greater than 9.22 µM; in [7], greater than 46 µM; in experiment [11], 5.01 µM (active). The activity change, negative = inhibition is 4.21% in experiment [2] and 11.4% in experiment [4]. Besides, in experiment [5], the activity, negative = inhibition was 7.15%. For the same molecule, the Potency entry in experiment [8], in [9], in experiment [12], in experiment [17], in [13] and in experiment [14] was “inactive” throughout. In experiment [15], the Potency entry is “inactive”. In addition, the result in experiment [16] was inactive.
Regarding `CN1CCN(c2ncc3nc(-c4cn(C)c5ccccc45)c(=O)n(-c4ccccc4)c3n2)CC1`, the activity change, negative = inhibition in [2] is 2.43%; in [4] it was 20%. In addition, the Potency in experiment [3] is 15.8 µM (active); in experiment [6], greater than 9.22 µM; in [7] it was greater than 46 µM. In addition, in experiment [5], the activity, negative = inhibition was 4.99%. For the same molecule, the Potency result in [8], in experiment [9], in experiment [12], in experiment [13] and in [18] was “inactive” throughout. Further, the outcome in [16] was inactive.
For the molecule `CC(=O)NCCNc1ncnc2ccc(-c3ccccc3Cl)cc12`, the Potency in experiment [1] is greater than 11.4 µM; in experiment [6], greater than 46 µM; in experiment [7], greater than 46 µM; in experiment [13], 15.8 µM (active); in experiment [18], 15.8 µM (active). Besides, the activity change, negative = inhibition in experiment [4] was -0.746%. The activity, negative = inhibition in [5] was -1.74%. The Potency entry in experiment [8], in [12] and in [15] was “inactive” each time. In addition, the result in experiment [16] was inactive.
For `N#Cc1cccc(-c2cncnc2NCc2cccnc2)c1`, the Potency in experiment [1] was greater than 11.4 µM; in experiment [3] it was 5.01 µM (active); in [6] it was greater than 46 µM; in experiment [7] it was greater than 46 µM; in experiment [11], 1.26 µM (active); in experiment [17], 3.98 µM (active). The activity change, negative = inhibition is 13% in [2] and -3.61% in [4]. Also, the activity, negative = inhibition in experiment [5] is 6.63%. The Potency result in [8], in experiment [9], in [12], in [13], in experiment [14] and in [15] was “inactive” in each case. In experiment [16], the result was inactive.
